Measurements reported in PubChem BioAssay (NCI).
The panel holds about 79,000 compounds, 15% with a hit somewhere; the sample as a whole holds those more often. No stated cut-off is given here; in the data, active means growth inhibition above about 70%; inactive means the rest.

Assays:
[1] = NCI Yeast Anticancer Drug Screen. Data for the rad50 strain (AID 155);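 further: 0% = growth of vehicle-only cultures of the same strain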; details: S. cerevisiae rad50 strain growth inhibition, hits give high values; at 50.0 µM unless noted
How it was run: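 Vehicle-treated cultures provide the reference for the growth inhibition reported for compound-exposed, repair-deficient yeast.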

[2] = NCI Yeast Anticancer Drug Screen. Data for the mec2-1 strain (AID 157); details: S. cerevisiae mec2-1 strain, hits give high values; at 50.0 µM unless noted
How it was run: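 Using mec2-1 yeast: add compound, measure growth, express inhibition versus vehicle-treated cultures.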

[3] = NCI Yeast Anticancer Drug Screen. Data for the sgs1 mgt1 strain (AID 161);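 further: 0% = growth of cultures given vehicle only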; details: S. cerevisiae sgs1 mgt1 strain, hits give high values; at 50.0 µM unless noted
How it was run: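 This yeast growth screen uses a strain with defined DNA-repair lesions; compound-treated growth is compared with vehicle-treated growth.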

[4] = NCI Yeast Anticancer Drug Screen. Data for the cln2 rad14 strain (AID 165);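 further: 0% = growth equal to vehicle treated cultures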; details: S. cerevisiae cln2 rad14 strain, hits give high values; at 50.0 µM unless noted
How it was run: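 Yeast strain cln2 rad14, bearing defects in cell cycle control and DNA repair, serves as the test system; values reflect growth inhibition compared with vehicle.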

[5] = NCI Yeast Anticancer Drug Screen. Data for the bub3 strain (AID 167); details: S. cerevisiae bub3 mutant strain, hits give high values; at 50.0 µM unless noted
How it was run: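 Mutant yeast screening strain plus compound; vehicle-treated cultures serve as the 0% inhibition reference.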

[6] = NCI Yeast Anticancer Drug Screen. Data for the mlh1 rad18 strain (AID 175); details: S. cerevisiae mlh1 rad18 strain growth inhibition, hits give high values; at 50.0 µM unless noted
How it was run: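 Steps: expose repair-defective yeast to compound; measure growth; express inhibition against vehicle-treated controls.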

Measured: growth inhibition

O=C(NCc1ccco1)Nc1ccccc1C(F)(F)F
inactive: [1] 2.3% | [2] 0.2% | [3] 18.5% | [4] 19.6% | [5] 20.4% | [6] 17.1%

COC(=O)c1cc2c(cc1/C=C/C=O)OCO2
inactive: [1] -20% | [2] -15.8% | [3] -19.4% | [4] -27.9% | [5] -11% | [6] 13.8%

Cc1ccc(C(C)C)c(Oc2cc(C)ccc2C(C)C)c1
inactive: [1] -17.9% | [2] 7.1% | [3] -6.8% | [4] -37.8% | [5] -17.5% | [6] -19.8%
